Source: PubChem BioAssay
The source made the active and inactive calls.

assay: resazurin metabolic signal in A549 cells – cell-based, resazurin fluorescence, 24 h, PK04 Diversity Set, profiling panel (AID 1171); conditions: A549 viability, higher = more signal, called active from +8 up or from −8 down
Further: test concentration not given here.

SMILES | z-score
C#CCCCON=C1C[C@@H](O)[C@@H](O)[C@@H]2[C@@H]3C(=O)N(Cc4ccc5c(c4)OCO5)C(=O)[C@@H]3CC[C@@H]12 | 0.414 (inactive)
COC(=O)C1=CC(c2ccc(CO)cc2)=CC(c2cccs2)N(Cc2cccc(OC(F)(F)F)c2)C=C1C(=O)OC (stereo not given) | -0.0711 (inactive)
O=C1O[C@H](c2ccccc2)[C@H](c2ccccc2)N2[C@H]1[C@@H](C(=O)NC[C@H](O)c1ccccc1)[C@]1(C(=O)Nc3ccc(C#CC4=CCCCC4)cc31)[C@H]2c1ccc(OCCO)cc1 | -0.527 (inactive)
CC[C@H]1C2=C3C(CC[C@H]4C(OC)OC[C@](C)([C@@H]34)N(C(=O)OC(C)(C)C)C2)C(CO)C1CO (stereo not given in full) | -1.28 (inactive)

assay: resazurin metabolic signal in HepG2 cells – cell-based, resazurin fluorescence, 24 h, PK04 Diversity Set, profiling panel (AID 1172); conditions: HepG2 viability, higher = more signal

SMILES | z-score
COC(=O)Cn1c(C(=O)N2CCCC2)cc2c1C[C@H]1CN(C(=O)c3ccccc3)[C@@](Cc3ccccc3)(C(=O)OC)[C@@H]21 | -0.103
O=C1C[C@@](C(=O)NCCN2CCOCC2)(c2ccc([N+](=O)[O-])cc2)[C@@H](c2ccc(CO)cc2)N1C1CCCCC1 | -0.0886
CC(=O)NCCCC[C@@H]1NC(=O)[C@H]2C[C@@H](C(=O)NCCCCCCN(C)C)[C@@H](c3cccc(OCCO)c3)N2C1=O | -0.526
CC(C)(C)OC(=O)CC[C@]1(C(=O)N2CCCCC2)N=C(c2ccc(OCCCO)cc2)O[C@H]1c1ccccc1 | -0.302
CC(=O)NCCCC[C@@H]1NC(=O)[C@H]2C[C@@H](C(=O)NCCCCCCN(C)C)[C@@H](c3ccc(O)cc3)N2C1=O | -0.666
O=C1C2C=CC(C(O)Cc3ccccc3)N(Nc3ccc([N+](=O)[O-])cc3)C2C(=O)N1c1ccccc1 (stereo not given) | -0.346
